The test system of one assay is PPARg:RXRa IVT, anti-PPARg (NR concentration 270 nM, RXRa partner concentration 90 nM). Nature of the assay: PBM binding z-score (relative to random genomic background probes); higher = stronger binding; sequences stand for … in GC…GCGATTGACAGCGTAGAATGAAGG
A digest of the protocol:
(§1)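 Custom Agilent 4×180K protein-binding microarrays carried double-stranded probes, each with a 34-nt variable region. These regions held direct-repeat seeds, single-nucleotide variants, half-site ablations and random human genomic background sequences. Ligand-free nuclear receptor dimers were incubated on the arrays for 1 h, antibodies against each partner (one per run) detected binding, and scanned fluorescence was regression-normalized. Binding z-scores take the random background probes as reference.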
TCAGACACGTGAAGGTAACTCAGGTACGCAGTCG had a PBM binding z-score of 0.0169.

For the sequence CCTACTGGGCCATTCAAAGGTCATTGATCATATG, the PBM binding z-score was 4.81.

Consider CGTCAAAGTTCAAGGTAACGTATCAGAAAGCAGC, for which the PBM binding z-score was 2.03.

In the case of CCGTGTAGGTTATGGGGCATTCAGGCAACGGTGA, the PBM binding z-score is 2.67.

The sequence CGTCCAAGGTCAATGCTAGGTCCGTGAAAGCATT displayed a PBM binding z-score of 3.02.

For TCTTGTAGATCAAGCAGGTTACGAAAGCCTGAGT, the PBM binding z-score was found to be 1.04.

On to ATCTCTAGGTAAAGTTCAGTGCAAGATCGATAGA, for which the PBM binding z-score was 2.81.

The sequence AGTCAAAGTTCATCTAGGTGACGTAAGATATGCT yielded a PBM binding z-score of 4.74.

Turning to CGTCCAAGATCAGAGAGGTCAGTGAATGCCGAGT, the PBM binding z-score turned out to be 0.0749.

Regarding CAGCCTAGGTCAGAGCCAGTATAGGAGGAACGTT, the PBM binding z-score stood at 1.53.

As for GCTAGCTGGTCAGTAAAAGGTCACACACCGGTCG, the PBM binding z-score is 2.35.

On to TCTGCTAGCTCAACGATGGTCAGCTAATCTGCTA, for which the PBM binding z-score is -0.338.

As for AGAATGAGGTTATACGTAGATTAGGGAAGAAAGT, the PBM binding z-score came to 2.24.

The sequence TCTTGTAGATCAATTGAGGTTAAGAAAGTGCGCT gave a PBM binding z-score of 1.34.

Take GGAACGAGGGCAACTTGATAGCAGAGTTTGATGG: the PBM binding z-score is 3.29.

For the sequence TCGAGTAAGTTAGGGGCATTCAGAATGGCGTCGA, the PBM binding z-score is -0.26.

The sequence CCTACTGGGCCAAAGGTCATTGCTTCCAATGCTC displayed a PBM binding z-score of 6.61.

Regarding TTACCAAGGTGAAGATCGTTGATCCCTCTGTAGA, the PBM binding z-score worked out at 1.92.

In turn, CCAGGCAGGTGAAAGGTAACTCAGTCTGGTACGC returned a PBM binding z-score of 3.13.

Consider CCTCGGAGGACAGAAGGTCAGAGGTGTCCGCTTT, for which the PBM binding z-score was 0.357.

Consider GCGACTGGGGCAAAGCAGGTTACCATTAGGTTGG, for which the PBM binding z-score was determined as 3.63.

Consider TCTCGGAGAACACGAAAGGTCAGAGCTCGACATC, for which the PBM binding z-score came to 1.13.

Sequence CCTTACGGGTCAAGAGGTTATAGCACGACGAGCG came in with a PBM binding z-score of 3.77.

In the case of TAGCCTAGGTCGTGGGCCAGTATACCACGCGAAC, the PBM binding z-score turned out to be 0.595.

Consider TCATATAGGTAAATGCTAGGTGAAGGTCCGATCT, for which the PBM binding z-score came out at 2.74.

On to CCGAGTAGGTTATGGGGCATTCTGGCAACGGTGA, for which the PBM binding z-score came out at 3.19.

On to TCATATAGGTTAACAGGTGAAAGTCCGTAAGTTA, for which the PBM binding z-score is 5.64.

In the case of CCTCGGAGGACAGAAGGTCAGAGATGTCCGCTTT, the PBM binding z-score was 0.124.

In turn, GCTTGTAGATCAATGTTAAGAAAGACTAAGCTAA showed a PBM binding z-score of 0.377.

Regarding GGAACGAAGGCAAGTTGATAGCAGAGTTTGATGG, the PBM binding z-score is -0.659.

Turning to CCTAGTTGGCCAGGAGGTCACACACCGGATATGA, the PBM binding z-score stood at 2.22.

The sequence GATACAGGATCAAGGCCAGAGTACGCGTATTGAT had a PBM binding z-score of -0.0749.

In the case of ATATGTAGGTTATCGAGTCATTCAGTTTGCGCAT, the PBM binding z-score was 6.84.

ACTATCAGTTGACTTAGGGCAACCGATACGACGC came in with a PBM binding z-score of 0.386.

With CATACAAGGTCAGCTAGGCCAGAGTAGGGACGGC, the PBM binding z-score came out at 3.08.

Sequence CGTCGAAGTTCAACTAAGGTAACGTAAAGCACGC yielded a PBM binding z-score of 0.723.

Turning to ATATGTAGGTTATATCCGGGTCATTCAGGCTATG, the PBM binding z-score came to 6.59.

TCTGGTTGGTCACGGAGGTCACACACGACGGGTA had a PBM binding z-score of 3.7.

With TCGAGTAGGTTAGTCGGGGCATGCAGCCAACATA, the PBM binding z-score came out at 2.26.

Sequence CCTAACGGGTCACGAGGTTATAGCACGACGAGCG returned a PBM binding z-score of 4.94.

The subject of another assay is PPARg DBDmut:RXRa IVT, anti-PPARg (DBD mutation: PPARg1 K132A/R137A, NR concentration 270 nM, RXRa partner concentration 90 nM). The assay is described as above. The essentials:
as §1
With TCAGACACGTGAAGGTAACTCAGGTACGCAGTCG, the PBM binding z-score was -0.15.

On to CCTACTGGGCCATTCAAAGGTCATTGATCATATG, for which the PBM binding z-score is -0.127.

Take CGTCAAAGTTCAAGGTAACGTATCAGAAAGCAGC: the PBM binding z-score was 0.808.

Sequence CCGTGTAGGTTATGGGGCATTCAGGCAACGGTGA yielded a PBM binding z-score of -1.11.

On to CGTCCAAGGTCAATGCTAGGTCCGTGAAAGCATT, for which the PBM binding z-score is 0.341.

Turning to TCTTGTAGATCAAGCAGGTTACGAAAGCCTGAGT, the PBM binding z-score was -0.0946.

The sequence ATCTCTAGGTAAAGTTCAGTGCAAGATCGATAGA had a PBM binding z-score of 0.415.

AGTCAAAGTTCATCTAGGTGACGTAAGATATGCT showed a PBM binding z-score of 1.64.

On to CGTCCAAGATCAGAGAGGTCAGTGAATGCCGAGT, for which the PBM binding z-score is -0.351.

Take CAGCCTAGGTCAGAGCCAGTATAGGAGGAACGTT: the PBM binding z-score is -0.412.

As for GCTAGCTGGTCAGTAAAAGGTCACACACCGGTCG, the PBM binding z-score came out at 0.0238.

In turn, TCTGCTAGCTCAACGATGGTCAGCTAATCTGCTA gave a PBM binding z-score of -0.717.

In the case of AGAATGAGGTTATACGTAGATTAGGGAAGAAAGT, the PBM binding z-score is 1.48.

With TCTTGTAGATCAATTGAGGTTAAGAAAGTGCGCT, the PBM binding z-score stood at 0.476.

GGAACGAGGGCAACTTGATAGCAGAGTTTGATGG came in with a PBM binding z-score of 0.236.

For TCGAGTAAGTTAGGGGCATTCAGAATGGCGTCGA, the PBM binding z-score is -1.43.

With CCTACTGGGCCAAAGGTCATTGCTTCCAATGCTC, the PBM binding z-score was -0.293.

Consider TTACCAAGGTGAAGATCGTTGATCCCTCTGTAGA, for which the PBM binding z-score was determined as 0.401.

In turn, CCAGGCAGGTGAAAGGTAACTCAGTCTGGTACGC gave a PBM binding z-score of -1.38.

Take CCTCGGAGGACAGAAGGTCAGAGGTGTCCGCTTT: the PBM binding z-score was -1.36.

GCGACTGGGGCAAAGCAGGTTACCATTAGGTTGG: the PBM binding z-score is -0.282.

In turn, TCTCGGAGAACACGAAAGGTCAGAGCTCGACATC returned a PBM binding z-score of -0.0833.

As to CCTTACGGGTCAAGAGGTTATAGCACGACGAGCG, the PBM binding z-score turned out to be 0.866.

TAGCCTAGGTCGTGGGCCAGTATACCACGCGAAC came in with a PBM binding z-score of -0.359.

TCATATAGGTAAATGCTAGGTGAAGGTCCGATCT had a PBM binding z-score of 1.1.

Turning to CCGAGTAGGTTATGGGGCATTCTGGCAACGGTGA, the PBM binding z-score was -0.237.

In the case of TCATATAGGTTAACAGGTGAAAGTCCGTAAGTTA, the PBM binding z-score was 2.16.

CCTCGGAGGACAGAAGGTCAGAGATGTCCGCTTT gave a PBM binding z-score of -1.91.

GCTTGTAGATCAATGTTAAGAAAGACTAAGCTAA had a PBM binding z-score of -0.235.

On to GGAACGAAGGCAAGTTGATAGCAGAGTTTGATGG, for which the PBM binding z-score turned out to be 0.0164.

Turning to CCTAGTTGGCCAGGAGGTCACACACCGGATATGA, the PBM binding z-score was 0.522.

As for GATACAGGATCAAGGCCAGAGTACGCGTATTGAT, the PBM binding z-score stood at 0.581.

Sequence ATATGTAGGTTATCGAGTCATTCAGTTTGCGCAT registered a PBM binding z-score of 3.25.

With ACTATCAGTTGACTTAGGGCAACCGATACGACGC, the PBM binding z-score was 0.456.

The sequence CATACAAGGTCAGCTAGGCCAGAGTAGGGACGGC yielded a PBM binding z-score of 1.69.

Regarding CGTCGAAGTTCAACTAAGGTAACGTAAAGCACGC, the PBM binding z-score turned out to be 0.00916.

As for ATATGTAGGTTATATCCGGGTCATTCAGGCTATG, the PBM binding z-score stood at 5.13.

TCTGGTTGGTCACGGAGGTCACACACGACGGGTA showed a PBM binding z-score of 1.34.

The sequence TCGAGTAGGTTAGTCGGGGCATGCAGCCAACATA registered a PBM binding z-score of 0.028.

CCTAACGGGTCACGAGGTTATAGCACGACGAGCG came in with a PBM binding z-score of 1.47.
